Source: the supplement of paper PMC9492666
Structures can show the parent of a compound that is named as a salt.

What was measured:
HCC1937 = assay: relative cell viability, compound + RSL3, vs DMSO (fraction of DMSO control); higher = less growth inhibition; conditions: 72 h
MDA-MB-231 = assay: as above; conditions: 72 h
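Further: breast cancer cell viability read out with the CCK-8 kit after co-treatment of each compound with the ferroptosis inducer RSL3.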

SMILES	relative cell viability (HCC1937)	relative cell viability (MDA-MB-231)
Cc1ccc(Oc2nc3cc(-c4ccc(-c5ccccc5)cc4)c(Cl)cc3[nH]2)cc1C(=O)O + COC(=O)c1ccc([C@H]2c3[nH]c4ccccc4c3C[C@H](C(=O)OC)N2C(=O)CCl)cc1 [RSL3]	0.538	0.6
CN(CCOc1ccc(CC2SC(=O)NC2=O)cc1)c1ccccn1 (stereo unspecified) [Rosiglitazone] + COC(=O)c1ccc([C@H]2c3[nH]c4ccccc4c3C[C@H](C(=O)OC)N2C(=O)CCl)cc1 [RSL3]	1.26	0.646
C=C[C@H]1CN2CC[C@H]1C[C@@H]2[C@@H](O)c1ccnc2ccc(OC)cc12 [Quinidine sulfate] + COC(=O)c1ccc([C@H]2c3[nH]c4ccccc4c3C[C@H](C(=O)OC)N2C(=O)CCl)cc1 [RSL3]	0.439	0.673
CC(O)(CC(=O)O)CC(=O)O [Meglutol] + COC(=O)c1ccc([C@H]2c3[nH]c4ccccc4c3C[C@H](C(=O)OC)N2C(=O)CCl)cc1 [RSL3]	0.443	0.613
CC1CC(OC(=O)C(O)c2ccccc2)CC(C)(C)C1 (stereo unspecified) [Cyclandelate] + COC(=O)c1ccc([C@H]2c3[nH]c4ccccc4c3C[C@H](C(=O)OC)N2C(=O)CCl)cc1 [RSL3]	0.808	0.638
CN(C(=O)n1cnc(-c2ccc[n+]([O-])c2)c1)C1CCCCC1 + COC(=O)c1ccc([C@H]2c3[nH]c4ccccc4c3C[C@H](C(=O)OC)N2C(=O)CCl)cc1 [RSL3]	0.292	0.526
Nn1nnc2ccccc21 [1-Aminobenzotriazole] + COC(=O)c1ccc([C@H]2c3[nH]c4ccccc4c3C[C@H](C(=O)OC)N2C(=O)CCl)cc1 [RSL3]	0.528	0.758
COc1ccc(CN2CCC(c3ccc4nc(C(=O)N5CCN(Cc6ccc(C(F)(F)F)cc6)CC5)[nH]c4c3)CC2)cn1 + COC(=O)c1ccc([C@H]2c3[nH]c4ccccc4c3C[C@H](C(=O)OC)N2C(=O)CCl)cc1 [RSL3]	0.351	0.562
COc1ccc2c(c1)CCC1C2CCC2(C)C(NCCCCCCN3C(=O)C=CC3=O)CCC12 (stereo unspecified) + COC(=O)c1ccc([C@H]2c3[nH]c4ccccc4c3C[C@H](C(=O)OC)N2C(=O)CCl)cc1 [RSL3]	0.243	0.36
CCCCCCCCCCCC1=C(O)C(=O)C=C(O)C1=O [Embelin] + COC(=O)c1ccc([C@H]2c3[nH]c4ccccc4c3C[C@H](C(=O)OC)N2C(=O)CCl)cc1 [RSL3]	0.458	0.471
CC(=O)Nc1nc(C)c(S(=O)(=O)Nc2ccc(C(O)(C(F)(F)F)C(F)(F)F)cc2)s1 + COC(=O)c1ccc([C@H]2c3[nH]c4ccccc4c3C[C@H](C(=O)OC)N2C(=O)CCl)cc1 [RSL3]	0.484	0.952
O=C(O)c1ccnc(N2CC(O)(c3ccc(OCc4c(-c5c(Cl)cccc5Cl)noc4C4CC4)cc3Cl)C2)c1 [Cilofexor] + COC(=O)c1ccc([C@H]2c3[nH]c4ccccc4c3C[C@H](C(=O)OC)N2C(=O)CCl)cc1 [RSL3]	0.368	0.568
O=C(Nc1ccc(C(O)(C(F)(F)F)C(F)(F)F)cc1)c1ccc(C(F)(F)F)cc1 + COC(=O)c1ccc([C@H]2c3[nH]c4ccccc4c3C[C@H](C(=O)OC)N2C(=O)CCl)cc1 [RSL3]	0.264	0.255
O=S(=O)(Nc1ccc(C(O)(C(F)(F)F)C(F)(F)F)cc1)c1cccs1 + COC(=O)c1ccc([C@H]2c3[nH]c4ccccc4c3C[C@H](C(=O)OC)N2C(=O)CCl)cc1 [RSL3]	0.617	0.63
O=S(=O)(O)c1ccc2cc(N=Nc3cc(S(=O)(=O)O)c4cccnc4c3O)ccc2c1 + COC(=O)c1ccc([C@H]2c3[nH]c4ccccc4c3C[C@H](C(=O)OC)N2C(=O)CCl)cc1 [RSL3]	0.511	0.744
NC(CO)C(=O)O (racemic) [DL-Serine] + COC(=O)c1ccc([C@H]2c3[nH]c4ccccc4c3C[C@H](C(=O)OC)N2C(=O)CCl)cc1 [RSL3]	0.399	0.594
Cc1cc(C)c(S(=O)(=O)N(CCc2cccc(Br)c2)Cc2ccc(-c3cccc(S(C)(=O)=O)c3)cc2)c(C)c1 + COC(=O)c1ccc([C@H]2c3[nH]c4ccccc4c3C[C@H](C(=O)OC)N2C(=O)CCl)cc1 [RSL3]	0.636	0.475
C=C(C)[C@@H]1CC[C@]2(C)CC[C@]3(C)[C@H](CC[C@@H]4[C@@]5(C)CCC(=O)C(C)(C)[C@@H]5CC[C@]43C)[C@@H]12 + COC(=O)c1ccc([C@H]2c3[nH]c4ccccc4c3C[C@H](C(=O)OC)N2C(=O)CCl)cc1 [RSL3]	0.595	0.688
